Out of some 360,000 compounds screened, about 25,000 (6.9%) were called active. A call without a number means that no potency is given here. Another 9% or so got no clear call; they are omitted. This excerpt belongs to a sample that is enriched for actives. Values without a mark were called inactive. Calls follow the shape of the dose curve; as a rule, active = well fitted inhibition curve with a large enough effect; inconclusive = small, poorly fitted or top-dose-only effect; inactive = flat fitted curve, though single readings scatter.
The molecules below were run against Luciferin 4-monooxygenase (Photinus pyralis) (UniProt P08659) (assay: qHTS profiling assay for firefly luciferase inhibitor/activator using purifed enzyme and Km concentrations of substrates (counterscreen for miR-21 project)). Conditions: purified FLuc, luminescence inhibition; series mostly up to 57.5 µM.
Summary of the method: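 Purified P. pyralis luciferase (10nM final) with 10uM D-luciferin and 10uM ATP (Km levels) in 50mM Tris acetate pH 7.5, 10mM Mg acetate, 0.01% Tween-20, 0.05% BSA; qHTS 6-point titration, ~60 µM downward; luminescence read.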
Also: nearly all actives have a fitted effect of over 55% in size.
Potency is read from the fitted curve at half-maximal effect.

Sequence of Luciferin 4-monooxygenase (Photinus pyralis) (P08659 whole entry, looked up): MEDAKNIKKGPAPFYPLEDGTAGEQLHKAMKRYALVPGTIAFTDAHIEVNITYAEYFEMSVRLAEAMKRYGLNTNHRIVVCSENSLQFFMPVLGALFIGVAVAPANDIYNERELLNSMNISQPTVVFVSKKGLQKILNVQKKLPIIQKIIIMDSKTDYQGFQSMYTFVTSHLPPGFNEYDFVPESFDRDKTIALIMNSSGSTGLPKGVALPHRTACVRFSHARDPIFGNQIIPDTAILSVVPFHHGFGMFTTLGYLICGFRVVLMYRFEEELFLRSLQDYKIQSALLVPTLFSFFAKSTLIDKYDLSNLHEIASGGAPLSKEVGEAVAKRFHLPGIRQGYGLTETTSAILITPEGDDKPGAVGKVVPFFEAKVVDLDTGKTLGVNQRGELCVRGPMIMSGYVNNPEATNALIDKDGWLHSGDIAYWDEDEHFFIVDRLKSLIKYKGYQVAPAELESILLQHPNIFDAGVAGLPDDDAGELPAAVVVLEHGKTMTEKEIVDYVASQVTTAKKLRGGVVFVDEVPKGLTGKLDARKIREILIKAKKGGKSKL

SMILES	Potency	activity change, negative = inhibition
Nc1c(Cl)cc(S(N)(=O)=O)cc1S(N)(=O)=O	inactive	–
COC(=O)c1c(C)[nH]c(C(=O)NCCc2ccc(S(N)(=O)=O)cc2)c1C	inactive	–
CC(C)C(=O)Nc1ccc(C(=O)NNC(=O)c2cccs2)cc1	inactive	–
O=C(Cc1cccs1)N1CCCC(c2nc(-c3ccc(S(=O)(=O)N4CCCC4)cc3)no2)C1 (stereo not given)	inactive	–
Cn1nc(C(=O)OCC(=O)N(Cc2ccccc2)C(C)(C)C)c2ccccc2c1=O	inactive	–
COc1ccc(C(=O)/C=C/c2ccc(OC3CSC3)cc2)cc1	12 µM (active)	–
COc1cccc(NC(=O)CN2C(=O)c3ccccc3Sc3ncccc32)c1	inactive	–
Cc1cc(C(=O)COc2ccc(Br)cc2F)c(C)n1C1CC1	13.5 µM (active)	–
CCn1c(SCc2ccccc2)nc2c(c1=O)SCC2	inactive	–
COc1ccccc1C(=O)NC(CCSC)C(=O)NNC(=O)c1csc(N2CCOCC2)n1 (stereo not given)	inactive	–
Cc1ccc(C)c(N2CCN(C(=O)Cc3c(C(=O)O)c(C)cn3C)CC2)c1	inactive	–
CN(Cc1nc2ccc(F)cc2[nH]1)Cc1nc(CC2CC2)no1	inactive	–
O=C(c1cc(-c2ccc(Cl)cc2)on1)N1CCN(c2ccccc2)CC1	10.7 µM (active)	–
Cc1ccc(N=Cc2c(O)n(-c3nccs3)c(=O)c3ccccc23)c(C)c1	inactive	–
COc1ccccc1NC(=O)c1cc(S(=O)(=O)NCCc2ccccc2)ccc1F	inactive	–
CSc1cccc(NC(=O)CN2C(=O)CCc3cc(S(=O)(=O)N4CCCCC4)ccc32)c1	inactive	–
Cc1c(C(=O)NC2CCCCC2)oc2ccccc12	15.1 µM (active)	–
Cc1ccccc1-n1c(=O)c2ccccc2n(Cc2ccc(F)cc2)c1=O	inactive	–
CC1Cc2ccccc2N1C(=O)CSc1nnc(C2CC2)n1C (stereo not given)	inactive	–
CCN(CC)CCCNC(=O)c1cn(C)c2ccc(S(=O)(=O)N(C)C3CCCCC3)cc2c1=O	inactive	–
CCOc1ccc2c(c1)cc(CN(C(=O)CC)C1CCCCC1)c1nnnn12	inactive	–
C/C(=N/NC(=O)c1ccn(C)n1)c1ccncc1	inactive	–
CC(C)NC(=O)c1nn(-c2ccccc2F)nc1CO	inactive	–
CCc1ccccc1N1C(=O)CN(S(=O)(=O)CC)CC1(C)C(=O)NC1CCCCC1 (stereo not given)	inactive	–
Cc1ccc(Nc2nc(Cl)c(C=O)s2)cc1	12 µM (active)	–

SMILES	Potency	activity change, negative = inhibition
COc1cc2nc(NCC(C)c3ccccc3)n3nc(-c4ccccc4)nc3c2cc1OC (stereo not given)	inactive	–
Cc1ccc2nc(-c3ccncc3)cc(C(=O)Nc3ccc(OC(F)F)cc3)c2c1	inactive	–
COc1ccc(-c2cc(C(=O)NCCCn3ccnc3)no2)cc1	inactive	–
CCC(=O)N1CCc2cc(S(=O)(=O)NC(CC(C)C)C(=O)NCCc3cccc(C)c3)ccc21 (stereo not given)	inactive	–
C=CCN(CC=C)C(=O)CN1C(=O)c2ccccc2C1=O	inactive	–
O=C(Nc1ccc(NC(=O)c2ccccc2F)cc1)c1ccccc1F	inactive	–
Cc1cccc(Nc2ccccc2C(=O)NCc2ccco2)c1C	inactive	–
NNC(=O)c1cccc(COCC(F)(F)C(F)F)c1	inactive	–
CN(CC(=O)Nc1ccc(Cl)cc1)C(=O)c1ccc(COc2ccccc2)cc1	inactive	–
COc1ccccc1C1CCN(C(=S)Nc2ccc(Br)cc2)CC1	inactive	–
O=C(Nc1ccc(NC(=O)c2cccs2)cc1)c1ccc2ccccc2c1	inactive	–
Cc1sc(NC(=O)c2ccc3ncsc3c2)c(C(N)=O)c1C	1.07 µM (active)	–
COc1ccc(Cl)cc1C(=O)NNC(=S)NC1CCCC1	inactive	–
Cc1ccc(-c2cc(C(=O)NCc3cn(C)nc3C)c3cc(Br)ccc3n2)cc1	1.9 µM (active)	–
COc1ccc(NC(=O)c2cc(-c3cc(OC)c(OC)c(OC)c3)nc3ccccc23)c(OC)c1	inactive	–
CC(C)CCN1CCC(C)(NC(=O)c2ccccc2)C1=O (stereo not given)	inactive	–
Clc1ccc(Cc2nnc(-c3cccs3)o2)cc1	19 µM (active)	–
Cc1ccc(-n2cnc3cc(C(=O)NCCC4=CCCCC4)ccc32)cc1Cl	inactive	–
COc1ccc2c(c1)c(=O)c(C(=O)c1ccccc1)cn2CC(=O)Nc1ccc2c(c1)OCCO2	inactive	–
CCOc1ccccc1CNC(=O)c1cnc2c(-c3ccc(OCC)c(OCC)c3)c(C)nn2c1C	inactive	–
CC(=O)N(C1=C(Cl)C(=O)c2ccccc2C1=O)c1ccc(C(=O)O)cc1	1.69 µM (active)	–
COc1cc(C(=O)N2C(=O)c3cccc(N)c3C2=O)cc(OC)c1OC	inactive	–
Cc1c(/C=N\NC(=O)c2cc3ccccc3o2)c2ccccc2n1C	9.53 µM (active)	–
Cc1c(CCC(=O)O)c(=O)oc2c(C)c(OCc3ccccc3Cl)ccc12	inactive	–
O=C(Nc1ccc2c(c1)OCCO2)c1ccoc1	21.3 µM (active)	–

SMILES	Potency	activity change, negative = inhibition
COc1ccc(N2CCN(C(=O)c3ccc4c(Cl)c5c(nc4c3)CCCC5)CC2)cc1	inactive	–
O=C(O)c1ccccc1N=N/C(=N/Nc1cc(S(=O)(=O)O)ccc1O)c1ccccc1	16.9 µM (active)	–
CCc1ccc(Nc2nn3c(=O)c4cc5c(cc4nc3s2)OCO5)cc1	inactive	–
O=C(O)c1ccc(NC(=O)c2cn(-c3ccccc3)nc2-c2ccc(Cl)cc2)cc1	6.75 µM (active)	–
O=C(Nc1ccncc1)c1cc(-c2ccccn2)nc2ccc(Br)cc12	inactive	–
Cc1ccc(CSc2oc(-c3cccs3)nc2S(=O)(=O)c2ccc(C)cc2)cc1	inactive	–
CCc1ccc(-c2nnn(Cc3nn[nH]n3)n2)cc1	26.9 µM (active)	–
CCOC(=O)c1cn(CC)c2cc(F)c(F)cc2c1=O	inactive	–
O=C(NCc1cccnc1)C(=O)NCC(c1cccnc1)N1CCN(c2ccccc2)CC1 (stereo not given)	inactive	–
Cc1cc(OC(=O)c2ccccc2Cl)ccc1N1C(=O)CCC1=O	5.36 µM (active)	–
Cc1ccc(-c2noc(CSc3nnc(-c4cccs4)n3C)n2)cc1	inactive	–
CCOC(=O)c1ccccc1NC(=O)c1sc2nc(-c3ccc(F)cc3)cn2c1C	inactive	–
COc1ccc2cc(CCl)c(Cl)nc2c1	inactive	–
COc1ccc(C(=O)C[n+]2ccc(C)cc2)cc1	inactive	–
Cc1ccccc1-c1cc(C(=O)NCC2CC2)n(CC2CC(c3cccnc3)=NO2)n1 (stereo not given)	inactive	–
Cc1cccc(-c2nc(Nc3ccc(O)cc3)c3ccccc3n2)c1	19 µM (active)	–
CCOc1ccc(CNCCSc2nnnn2C)cc1	inactive	–
COc1ccc(CCN(C(=O)COc2ccccc2)c2nc(-c3ccccc3)cs2)cc1OC	inactive	–
CCOc1ncccc1C(=O)Nc1ccc(S(=O)(=O)Nc2nc(C)cc(C)n2)cc1	inactive	–
COc1ccc(CC2c3cc(OC)c(OC)cc3CC[N+]2(C)CCC(=O)OCCCCCOC(=O)CC[N+]2(C)CCc3cc(OC)c(OC)cc3C2Cc2ccc(OC)c(OC)c2)cc1OC (stereo not given)	inactive	–
CNC(=O)n1ccc(C(=O)N2CCCCC2)n1	–	2.3% [at 2.3 µM]
COCCN(C(=O)CCC(=O)Nc1ccccn1)C(C(=O)NCCC(C)C)c1ccc(OC)cc1 (stereo not given)	inactive	–
COc1ccccc1NC(=O)c1ccc(C)s1	13.5 µM (active)	–
O=C(Nc1ccc(S(=O)(=O)N2CCC(c3nc4ccccc4s3)CC2)cc1)c1ccccc1F	inactive	–
CC(C)(Oc1ccc(Cl)cc1)C(=O)OCC(=O)NCCc1ccc(S(N)(=O)=O)cc1	inactive	–

From PubChem BioAssay AID588342 (National Center for Advancing Translational Sciences (NCATS), 2011)
